Compounds without any hit were thinned out: in the full panel of roughly 83,000, 20% have a hit.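 Results are percent growth after 48 hours of single-concentration exposure. 100 means growth as in untreated cells, lower positive values show inhibition; negative values down to -100 show cell death.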 Values without a mark were called inactive. Calls of active or inactive are those of the source. The calls were made as follows: active = growth percent below 10; inactive = the rest.
Tests used:
Assay in all cases: NCI-60 one-dose screen, 48 h (100 = growth as untreated, 0 = no growth, -100 = all killed)
[1] = test system: SN12C renal; settings: 10 µM unless noted
[2] = test system: UO-31 renal; settings: 10 µM unless noted
[3] = test system: ACHN renal; settings: 10 µM unless noted
[4] = test system: CAKI-1 renal; settings: 10 µM unless noted
[5] = test system: A498 renal; settings: 10 µM
[6] = test system: HL-60(TB) leukemia; settings: 10 µM unless noted
[7] = test system: MOLT-4 leukemia; settings: 10 µM unless noted
[8] = test system: SR leukemia; settings: 10 µM unless noted
[9] = test system: RPMI-8226 leukemia; settings: 10 µM unless noted
[10] = test system: OVCAR-8 ovarian; settings: 10 µM unless noted
[11] = test system: OVCAR-5 ovarian; settings: 10 µM unless noted
[12] = test system: OVCAR-4 ovarian; settings: 10 µM unless noted
[13] = test system: SK-OV-3 ovarian; settings: 10 µM unless noted
[14] = test system: IGROV1 ovarian; settings: 10 µM unless noted
[15] = test system: OVCAR-3 ovarian; settings: 10 µM unless noted
[16] = test system: EKVX NSCLC; settings: 10 µM unless noted
[17] = test system: TK-10 renal; settings: 10 µM unless noted
[18] = test system: CCRF-CEM leukemia; settings: 10 µM unless noted
[19] = test system: HS 578T breast; settings: 10 µM unless noted

Row | SMILES | growth [1] [%] | growth [2] | growth [3] | growth [4] [%] | growth [5] | growth [6] | growth [7] | growth [8] | growth [9] | growth [10] [%] | growth [11] [%] | growth [12] [%] | growth [13] [%] | growth [14] [%] | growth [15] | growth [16] [%] | growth [17] [%] | growth [18] | growth [19]
1 | O=C1OCCC1Br (stereo not drawn) | 103 | 96.4% | 102% | 95 | 101% | 78.1% | 107% | 92.3% | 97.2% | 96.2 | 104 | 107 | 99.4 | 110 | 112% | – | – | – | –
2 | C/C=C(\C)C(=O)O[C@@H]1C(O)[C@H]2OC(COC(=O)CCC(=O)CCCCCC[C@H](CCCCC)O[C@@H]3OC(C)[C@H](OC(C)=O)C(O)[C@H]3O2)[C@H]1OC(=O)/C=C/c1ccccc1 (stereo partly drawn) | 17.2 | 15% | 12% | – | 14.8% | 17.8% | 37.7% | – | 2.87% (active) | 24 | 49.2 | 18 | 12.1 | 27.3 | 15.4% | 24.1 | 11.7 | 24.2% | 28.7%
3 | Cn1cc(-c2csc(-c3cn(CCCCN4CCCCC4)c4ccc(F)cc34)n2)c2cccnc21 | 75.7 | 20.6% | 54.6% | – | 81.5% | -0.887% (active) | -62% (active) | -44.9% (active) | 1.18% (active) | 91.8 | 103 | 87 | 100 | 71.7 | – | 89 | 106 | -60.5% (active) | 67.9%
4 | COC(=O)[C@@H](C)C[C@H](Cc1ccccc1)NC(=O)c1csc([C@@H](C[C@H](C(C)C)N(C)C(=O)C2(NC(=O)[C@H]3CCCCN3C)CC2)OC(C)=O)n1 | 31.3 | 48% | 32.4% | 59.8 | -5.45% (active) | -46.1% (active) | 9.45% (active) | 11% | 12.8% | 23.3 | 20.3 | 44.5 | 19.1 | 27.1 | -16.4% (active) | 29.1 | – | 3.37% (active) | 12%
5 | CC(=O)OCC1O[C@@H]([S-])C(OC(C)=O)[C@H](OC(C)=O)[C@@H]1OC(C)=O.[Au+].c1ccc(CN2[CH-]N(Cc3ccccc3)C(c3ccccc3)=C2c2ccccc2)cc1 | 23.6 | 45% | 30.1% | – | 42.1% | – | 11.2% | – | -2.4% (active) | 53.2 | 93 | 60.2 | 56.9 | 14.3 | -18.5% (active) | – | 29.6 | 7.57% (active) | 43.5%
6 | Cc1ccc(S(=O)(=O)F)cc1C(=O)O | 99.1 | 91.9% | 101% | 93.9 | 132% | – | 99.6% | 103% | 100% | 116 | 102 | 110 | 88.3 | 102 | – | – | 107 | 97.2% | 112%
7 | N#CC1C(C#N)C2CCC1C1C2N1c1ccccc1 (stereo not drawn) | 99.5 | 72.3% | 97.4% | 98.9 | – | – | 91.2% | 91.5% | 95.8% | 114 | 92.4 | 106 | 100 | 85.1 | 107% | 97.5 | – | 82.9% | 112%
8 | CO[C@H](C(=O)O)[C@@H]1Cc2cc3cc(OC4CC(OC5CC(O)C(O)C(C)O5)C(O)C(C)O4)c(C)c(O)c3c(O)c2C(=O)[C@H]1OC1CC(OC2CC(OC3CC(C)(O)C(O)C(C)O3)C(O)C(C)O2)C(O)C(C)O1 (stereo partly drawn) | 15.3 | 8.85% (active) | 2.89% (active) | 25.7 | -55.7% (active) | 41.3% | 1.78% (active) | 10.4% | 6.67% (active) | 13.5 | 17.6 | 19.7 | 23.7 | 35.4 | 10% | 31.3 | – | 23.8% | -1.09% (active)
9 | CN1C(=O)C(=Cc2cn(CCCCCCn3c4ccccc4c(=O)c4ccccc43)c3ccccc23)C(=O)N(C)C1=O | 104 | 65.6% | 92.9% | – | 110% | 79.3% | 97.5% | 77% | 103% | 95.2 | 77 | 95.2 | – | 90.5 | 102% | 96.2 | 111 | – | 101%
